Laboratory results from PubChem BioAssay (EPA / NIEHS).
Several values for one entry are separate records, joined by “and”; a condition that tells them apart may be missing. Equal entries are not always repeated. Results filed as inconclusive are left out. A structure can be active in one record and inactive in another. Activity calls are given as the source filed them. How the source made its calls, unless noted: active means hit-call score of the fitted dose curve at least 0.9, where 1 is the maximum; inactive means score below 0.9.

Columns and labels:
[1] = target: Glucocorticoid receptor (Homo sapiens) (UniProt P04150); assay: ATG_GR_TRANS: Attagene TRANS-FACTORIAL HepG2 Assay for human Glucocorticoid Receptor (GR) (AID 2282978; active means hit-call score of the fitted dose curve at least 0.9, where 1 is the maximum;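 further: activators score as hits since higher reporter transcript over DMSO is fitted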); conditions: HepG2 Attagene TRANS GR reporter, mRNA transcription
Sequence of Glucocorticoid receptor (Homo sapiens) (P04150 whole entry, looked up, the tested form may be a part): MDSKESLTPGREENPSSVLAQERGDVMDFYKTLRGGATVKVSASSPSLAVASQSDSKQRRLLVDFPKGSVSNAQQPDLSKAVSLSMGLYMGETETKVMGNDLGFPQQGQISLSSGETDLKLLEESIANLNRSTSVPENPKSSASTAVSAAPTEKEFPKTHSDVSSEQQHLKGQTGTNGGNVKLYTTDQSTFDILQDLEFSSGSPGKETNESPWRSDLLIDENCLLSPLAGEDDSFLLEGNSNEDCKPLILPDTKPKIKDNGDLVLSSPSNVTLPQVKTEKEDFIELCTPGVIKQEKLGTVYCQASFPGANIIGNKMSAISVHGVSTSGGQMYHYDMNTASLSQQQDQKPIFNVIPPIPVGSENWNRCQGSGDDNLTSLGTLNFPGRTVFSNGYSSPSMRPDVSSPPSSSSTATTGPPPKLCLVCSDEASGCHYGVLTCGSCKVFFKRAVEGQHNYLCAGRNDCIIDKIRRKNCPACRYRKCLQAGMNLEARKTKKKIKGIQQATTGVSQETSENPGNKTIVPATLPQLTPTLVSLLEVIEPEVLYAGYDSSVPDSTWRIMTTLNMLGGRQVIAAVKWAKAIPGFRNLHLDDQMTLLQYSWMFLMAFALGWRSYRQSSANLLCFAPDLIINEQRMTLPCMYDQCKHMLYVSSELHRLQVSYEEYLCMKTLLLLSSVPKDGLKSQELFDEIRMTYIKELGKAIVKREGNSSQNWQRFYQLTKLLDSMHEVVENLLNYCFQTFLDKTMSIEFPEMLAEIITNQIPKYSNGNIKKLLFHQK
In short: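 HepG2 cells transiently transfected with GAL4-UAS reporter units and exogenous GR-Gal4 chimera, dosed 24 h. Reporter mRNA by RT-PCR, FAM labeling, HpaI digest and capillary electrophoresis; gain-of-signal fit versus DMSO.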

[2] = target: Oxysterols receptor LXR-alpha (Homo sapiens) (UniProt Q13133); assay: ATG_LXRa_TRANS: Attagene TRANS-FACTORIAL HepG2 Assay for human Liver X Receptor alpha (LXRa) (AID 2282980; active means hit-call score of the fitted dose curve at least 0.9, where 1 is the maximum); conditions: HepG2 Attagene TRANS reporter, LXRa transactivation
Sequence of Oxysterols receptor LXR-alpha (Homo sapiens) (Q13133 whole entry, looked up, the tested form may be a part): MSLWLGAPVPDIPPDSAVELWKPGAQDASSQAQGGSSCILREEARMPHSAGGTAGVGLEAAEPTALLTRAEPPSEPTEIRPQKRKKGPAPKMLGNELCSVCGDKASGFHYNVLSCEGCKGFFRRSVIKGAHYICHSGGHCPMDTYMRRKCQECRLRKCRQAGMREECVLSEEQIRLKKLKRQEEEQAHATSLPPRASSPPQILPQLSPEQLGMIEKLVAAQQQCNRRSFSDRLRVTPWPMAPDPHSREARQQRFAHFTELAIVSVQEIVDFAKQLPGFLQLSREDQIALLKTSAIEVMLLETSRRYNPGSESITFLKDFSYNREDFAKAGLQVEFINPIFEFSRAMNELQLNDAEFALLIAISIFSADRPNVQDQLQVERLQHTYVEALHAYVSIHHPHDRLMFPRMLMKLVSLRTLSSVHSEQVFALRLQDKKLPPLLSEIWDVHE
In short: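 Transfect HepG2 with GAL4-UAS multiplex reporter constructs (TRANS format, chimeric receptor-GAL4); treat 24 h; extract RNA, reverse-transcribe, PCR-amplify, FAM-label, HpaI-digest; resolve fragments by capillary electrophoresis. Upward response vs DMSO.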

[3] = target: Oxysterols receptor LXR-beta (Homo sapiens) (UniProt P55055); assay: ATG_LXRb_TRANS: Attagene TRANS-FACTORIAL HepG2 Assay for human Liver X Receptor beta (LXRb) (AID 2282981; active means hit-call score of the fitted dose curve at least 0.9, where 1 is the maximum); conditions: HepG2 Attagene TRANS GAL4-LXRb reporter, mRNA
Sequence of Oxysterols receptor LXR-beta (Homo sapiens) (P55055 whole entry, looked up, the tested form may be a part): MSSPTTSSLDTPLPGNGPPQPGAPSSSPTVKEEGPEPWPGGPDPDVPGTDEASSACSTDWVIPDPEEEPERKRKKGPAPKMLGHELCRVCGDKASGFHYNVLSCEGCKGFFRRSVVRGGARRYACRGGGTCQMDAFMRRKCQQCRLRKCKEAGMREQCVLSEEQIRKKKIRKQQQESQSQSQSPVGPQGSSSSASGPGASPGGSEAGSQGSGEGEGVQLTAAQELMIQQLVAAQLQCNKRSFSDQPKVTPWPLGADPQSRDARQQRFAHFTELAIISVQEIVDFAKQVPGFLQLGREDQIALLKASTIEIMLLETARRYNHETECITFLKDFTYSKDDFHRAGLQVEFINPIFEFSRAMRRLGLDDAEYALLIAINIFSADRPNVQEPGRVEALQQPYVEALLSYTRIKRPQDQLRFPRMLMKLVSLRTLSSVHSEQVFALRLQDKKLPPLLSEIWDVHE
In short: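 Readout: fluorescent reporter mRNA fragments resolved by capillary electrophoresis after RT-PCR. System: transiently transfected human HepG2, exogenous LXRb-Gal4 chimera driving GAL4-UAS reporter, 24 h dosing. Activity fitted upward against DMSO baseline.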

[4] = ATG_M_06_TRANS: Attagene TRANS-FACTORIAL HepG2 Assay for M06 Transcription Factor (Internal Marker) (AID 2282983; active means hit-call score of the fitted dose curve at least 0.9, where 1 is the maximum); conditions: HepG2 Attagene TRANS M06 internal marker reporter
In short: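 Background control endpoint: reporter mRNA from transiently transfected HepG2 after 24 h dosing, detected by RT-PCR with capillary electrophoresis fluorescence. Analysed for gain versus DMSO.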

[5] = ATG_M_32_TRANS: Attagene TRANS-FACTORIAL HepG2 Assay for M32 Transcription Factor (Internal Marker) (AID 2282984; active means hit-call score of the fitted dose curve at least 0.9, where 1 is the maximum;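 further: transcript level of a background control reporter unit measured by RT-PCR and capillary electrophoresis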); conditions: HepG2 Attagene TRANS M32 internal marker reporter
In short: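 Read-out: fluorescent reporter cDNA fragments resolved by capillary electrophoresis after RT-PCR of total RNA. Transfected HepG2 cells were exposed to chemical for 24 h. Activity scored in the positive direction relative to DMSO.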

[6] = target: Transcriptional activator Myb (Homo sapiens) (UniProt P10242); assay: ATG_Myb_CIS: Attagene CIS-FACTORIAL HepG2 Assay for human Myeloblastosis (Myb) Proto-Oncogene Transcription Factor (AID 2282986); conditions: HepG2 Attagene CIS-FACTORIAL Myb reporter transcription; actives raise or lower the signal
Sequence of Transcriptional activator Myb (Homo sapiens) (P10242 whole entry, looked up): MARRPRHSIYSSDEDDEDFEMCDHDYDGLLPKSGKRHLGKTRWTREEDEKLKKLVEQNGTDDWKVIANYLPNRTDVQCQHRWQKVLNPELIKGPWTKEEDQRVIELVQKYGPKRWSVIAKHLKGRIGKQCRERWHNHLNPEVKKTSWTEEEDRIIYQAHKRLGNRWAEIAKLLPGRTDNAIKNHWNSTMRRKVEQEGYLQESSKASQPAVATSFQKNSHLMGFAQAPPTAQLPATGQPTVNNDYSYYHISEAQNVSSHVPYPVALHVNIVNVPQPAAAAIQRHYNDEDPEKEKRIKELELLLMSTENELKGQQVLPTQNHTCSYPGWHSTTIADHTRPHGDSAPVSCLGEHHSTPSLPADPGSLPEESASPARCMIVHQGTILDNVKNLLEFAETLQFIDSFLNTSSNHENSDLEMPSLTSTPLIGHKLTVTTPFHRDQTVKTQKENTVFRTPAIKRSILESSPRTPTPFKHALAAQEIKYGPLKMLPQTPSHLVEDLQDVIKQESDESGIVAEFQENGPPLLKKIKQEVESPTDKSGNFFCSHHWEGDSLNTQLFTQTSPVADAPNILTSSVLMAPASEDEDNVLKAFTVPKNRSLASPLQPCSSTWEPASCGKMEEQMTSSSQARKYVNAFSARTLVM
In short: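 Transiently transfected HepG2 cells carrying a multiplexed cis-promoter reporter set report endogenous Myb activity after 24 h compound exposure. Reporter mRNA is read by RT-PCR with capillary electrophoresis of fluorescent products, fitted bidirectionally against DMSO.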

[7] = target: Nuclear respiratory factor 1 (Homo sapiens) (UniProt Q16656); assay: ATG_NRF1_CIS: Attagene CIS-FACTORIAL HepG2 Assay for human Nuclear Respiratory Factor 1 (NRF1) Orphan Gene (AID 2282987); conditions: HepG2 NRF1 cis-element reporter, Attagene multiplex; actives raise or lower the signal
Sequence of Nuclear respiratory factor 1 (Homo sapiens) (Q16656 whole entry, looked up): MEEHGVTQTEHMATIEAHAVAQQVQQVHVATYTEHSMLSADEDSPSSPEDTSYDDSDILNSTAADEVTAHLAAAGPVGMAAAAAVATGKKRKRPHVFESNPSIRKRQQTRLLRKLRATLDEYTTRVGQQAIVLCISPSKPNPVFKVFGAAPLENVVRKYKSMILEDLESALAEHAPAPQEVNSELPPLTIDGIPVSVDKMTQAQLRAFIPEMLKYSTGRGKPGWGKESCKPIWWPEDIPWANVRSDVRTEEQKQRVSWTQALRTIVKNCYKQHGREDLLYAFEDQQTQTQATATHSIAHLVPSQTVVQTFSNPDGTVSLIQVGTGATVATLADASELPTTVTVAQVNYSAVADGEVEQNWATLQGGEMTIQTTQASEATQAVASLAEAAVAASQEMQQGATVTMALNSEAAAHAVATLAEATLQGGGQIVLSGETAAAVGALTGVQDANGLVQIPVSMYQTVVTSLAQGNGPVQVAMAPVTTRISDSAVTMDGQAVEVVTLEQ
In short: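 HepG2 cells transiently transfected with multiple cis-regulated reporter units, exposed 24 h. Reporter mRNAs measured by RT-PCR, fluorescent labelling, HpaI digestion and capillary electrophoresis; bidirectional fitting against DMSO.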

[8] = ATG_NFI_CIS: Attagene CIS-FACTORIAL HepG2 Assay for human Nuclear Factor I (NFI) (AID 2282989); conditions: HepG2 cis-regulatory reporter, NFI response element transcription; actives raise or lower the signal
In short: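 Endogenous TF activity in HepG2 cells transiently transfected with cis-element-driven multiplexed reporter units, read 24 h after dosing. Reporter mRNA quantified by RT-PCR, 6-FAM labelling, HpaI digestion and capillary electrophoresis; bidirectional fit versus DMSO.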

[9] = target: Myc proto-oncogene protein (Homo sapiens) (UniProt P01106); assay: ATG_Myc_CIS: Attagene CIS-FACTORIAL HepG2 Assay for human Myelocytomatosis (Myc) Proto-Oncogene Transcription Factor (AID 2282990); conditions: HepG2, Attagene cis-reporter transcription factor activity; actives raise or lower the signal
Sequence of Myc proto-oncogene protein (Homo sapiens) (P01106 whole entry, looked up): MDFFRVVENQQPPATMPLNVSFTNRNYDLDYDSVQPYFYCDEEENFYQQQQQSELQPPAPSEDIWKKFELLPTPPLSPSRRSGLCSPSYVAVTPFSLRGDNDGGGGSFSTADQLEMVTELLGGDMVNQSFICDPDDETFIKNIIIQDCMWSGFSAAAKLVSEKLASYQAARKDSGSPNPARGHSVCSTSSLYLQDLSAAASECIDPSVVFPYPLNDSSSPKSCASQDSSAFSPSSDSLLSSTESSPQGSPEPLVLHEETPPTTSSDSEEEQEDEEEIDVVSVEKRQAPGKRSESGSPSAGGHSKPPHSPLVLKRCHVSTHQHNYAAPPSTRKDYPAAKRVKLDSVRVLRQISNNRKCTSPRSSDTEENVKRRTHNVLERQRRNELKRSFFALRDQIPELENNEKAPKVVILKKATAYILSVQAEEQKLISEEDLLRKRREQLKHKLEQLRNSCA
In short: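 Transiently transfected HepG2 cells bearing cis-promoter reporter units for endogenous transcription factors; 24 h exposure. Reporter mRNA measured by RT-PCR, 6-FAM primer extension, HpaI cut and capillary electrophoresis; bidirectional fit relative to DMSO.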

[10] = ATG_NF_kB_CIS: Attagene CIS-FACTORIAL HepG2 Assay for human Nuclear Factor Kappa B (NF-kB) (AID 2282991); conditions: HepG2 Attagene cis-factorial NF-kB reporter mRNA; actives raise or lower the signal
In short: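 HepG2 cells transfected with cis-promoter-driven reporter units, so endogenous transcription factor activity is measured. Reporter mRNA quantified 24 h after dosing by RT-PCR and capillary electrophoresis, with bidirectional fitting against DMSO.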

[11] = ATG_NRF2_ARE_CIS: Attagene CIS-FACTORIAL HepG2 Assay for human Nuclear Factor Erythroid 2 Related Factor 2 (NFR2) response to Antioxidant Response Elements (ARE) (AID 2282992); conditions: HepG2 Attagene ARE/NRF2 reporter, transcription factor activity; actives raise or lower the signal
In short: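 Endogenous transcription factor activity read out as reporter transcript levels (RT-PCR plus capillary electrophoresis, fluorescence) in transiently transfected HepG2 cells. Measured at 24 h after dosing; gain or loss of signal fitted versus DMSO.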

[12] = ATG_Oct_MLP_CIS: Attagene CIS-FACTORIAL HepG2 Assay for human Octamer-Binding Transcription Factor (Oct) (AID 2282993); conditions: HepG2 Attagene cis-factorial Oct reporter, mRNA; actives raise or lower the signal
In short: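 HepG2 cells transiently transfected with cis-element-driven reporter transcription units (endogenous TF activity); 24 h compound exposure. Reporter mRNA quantified by RT-PCR, 6-FAM labelling, HpaI digestion and capillary electrophoresis; bidirectional fit versus DMSO baseline.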

[13] = target: Cellular tumor antigen p53 (Homo sapiens) (UniProt P04637); assay: ATG_p53_CIS: Attagene CIS-FACTORIAL HepG2 Assay for human p53 Transcription Factor (AID 2282994); conditions: HepG2 p53 cis-element reporter, Attagene mRNA; actives raise or lower the signal
Sequence of Cellular tumor antigen p53 (Homo sapiens) (P04637 whole entry, looked up): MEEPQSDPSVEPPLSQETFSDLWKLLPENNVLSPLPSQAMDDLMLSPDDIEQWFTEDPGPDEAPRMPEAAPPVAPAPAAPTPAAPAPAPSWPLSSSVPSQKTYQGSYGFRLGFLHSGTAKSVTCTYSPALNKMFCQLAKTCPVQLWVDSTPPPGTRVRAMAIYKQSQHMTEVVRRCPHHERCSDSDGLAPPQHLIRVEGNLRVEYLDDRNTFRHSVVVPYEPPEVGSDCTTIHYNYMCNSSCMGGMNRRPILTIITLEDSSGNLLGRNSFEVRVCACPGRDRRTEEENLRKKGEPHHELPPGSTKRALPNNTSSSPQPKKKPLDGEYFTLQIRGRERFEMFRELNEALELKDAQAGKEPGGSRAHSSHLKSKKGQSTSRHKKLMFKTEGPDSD
In short: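 Endogenous p53 activity read in transiently transfected HepG2 from a cis-element-driven reporter transcript after 24 h exposure. RNA reverse-transcribed, PCR-amplified, fluorescently labelled and sized by capillary electrophoresis; gain or loss fitted against DMSO baseline.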

[14] = BSK_3C_TissueFactor: BioMAP Diversity Plus: 3C Assay for Tissue Factor Biomarker Activity (AID 2282997); conditions: BioMAP 3C HUVEC, tissue factor biomarker readout; actives raise or lower the signal
In short: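 After a 24 h chemical exposure of primary human umbilical vein endothelial cells, Tissue Factor levels were quantified by ELISA.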

[15] = BSK_3C_uPAR: BioMAP Diversity Plus: 3C Assay for Urokinase-type plasminogen activator receptor (uPAR) Biomarker Activity (AID 2282998); conditions: BioMAP 3C HUVEC, uPAR biomarker ELISA; actives raise or lower the signal
In short: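 Primary human umbilical vein endothelial cells, 3C system; surface uPAR measured by ELISA 24 h after dosing. Cytotoxicity via SRB total protein in parallel cultures; bidirectional fit against DMSO.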

[16] = BSK_3C_VCAM1: BioMAP Diversity Plus: 3C Assay for Vascular cell adhesion molecule 1 (VCAM1) Biomarker Activity (AID 2282999); conditions: BioMAP 3C HUVEC, VCAM1 ELISA, cytokine-stimulated; actives raise or lower the signal
In short: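 HUVEC primary cells, 24 h compound exposure; VCAM-1 by ELISA; gain/loss of signal fitted bidirectionally vs DMSO baseline.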

[17] = BSK_4H_Eotaxin3: BioMAP Diversity Plus: 4H Assay for Eotaxin 3 Biomarker Activity (AID 2283000); conditions: primary human endothelial cells (HUVEC); actives raise or lower the signal;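 on outcome: CCL26 protein level quantified by ELISA in parallel with SRB cytotoxicity check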
In short: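 Chemicals were added to human umbilical vein endothelium cultures, and Eotaxin-3 was quantified by ELISA at 24 h. Values were derived by bidirectional fitting with DMSO serving as negative control and activity baseline.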

[18] = target: Bile acid receptor (Homo sapiens) (UniProt Q96RI1); assay: ATG_FXR_TRANS: Attagene TRANS-FACTORIAL HepG2 Assay for Farnesoid X Receptor (FXR) (AID 2282979; active means hit-call score of the fitted dose curve at least 0.9, where 1 is the maximum;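 further: hits raise reporter mRNA above DMSO so AC50 marks FXR activation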); conditions: HepG2 Attagene TRANS FXR-GAL4 reporter transcription
Sequence of Bile acid receptor (Homo sapiens) (Q96RI1 whole entry, looked up, the tested form may be a part): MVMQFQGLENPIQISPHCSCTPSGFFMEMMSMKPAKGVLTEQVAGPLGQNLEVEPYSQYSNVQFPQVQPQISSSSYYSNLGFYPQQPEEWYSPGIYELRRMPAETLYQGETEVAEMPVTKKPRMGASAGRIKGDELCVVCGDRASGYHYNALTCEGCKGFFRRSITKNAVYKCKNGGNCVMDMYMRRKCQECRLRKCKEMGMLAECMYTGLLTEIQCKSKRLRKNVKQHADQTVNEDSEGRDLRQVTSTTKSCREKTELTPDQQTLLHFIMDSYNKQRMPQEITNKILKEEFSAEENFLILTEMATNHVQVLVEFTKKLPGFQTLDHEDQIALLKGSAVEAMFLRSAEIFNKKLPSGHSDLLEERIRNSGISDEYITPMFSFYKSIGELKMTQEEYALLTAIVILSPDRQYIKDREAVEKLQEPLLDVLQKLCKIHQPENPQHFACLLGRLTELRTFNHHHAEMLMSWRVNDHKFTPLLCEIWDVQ
In short: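 Transient transfection of HepG2 with multiplexed GAL4-UAS reporter units; exogenous FXR-GAL4 chimera. Dose 24 h → TriZol RNA → oligo(dT) RT → PCR, 6-FAM primer extension, HpaI cut → CE. Gain vs DMSO.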

[19] = target: human Peroxisome Proliferator-activated Receptor alpha (PPARa), PPARA (gene 5465) (UniProt Q07869); assay: ATG_PPARa_TRANS: Attagene TRANS-FACTORIAL HepG2 Assay for human Peroxisome Proliferator-activated Receptor alpha (PPARa) (AID 2283001; active means hit-call score of the fitted dose curve at least 0.9, where 1 is the maximum;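 on AC50: potency for gain of reporter signal over DMSO so agonist or activator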)
Sequence of human Peroxisome Proliferator-activated Receptor alpha (PPARa), PPARA (gene 5465) (Q07869 whole entry, looked up, the tested form may be a part): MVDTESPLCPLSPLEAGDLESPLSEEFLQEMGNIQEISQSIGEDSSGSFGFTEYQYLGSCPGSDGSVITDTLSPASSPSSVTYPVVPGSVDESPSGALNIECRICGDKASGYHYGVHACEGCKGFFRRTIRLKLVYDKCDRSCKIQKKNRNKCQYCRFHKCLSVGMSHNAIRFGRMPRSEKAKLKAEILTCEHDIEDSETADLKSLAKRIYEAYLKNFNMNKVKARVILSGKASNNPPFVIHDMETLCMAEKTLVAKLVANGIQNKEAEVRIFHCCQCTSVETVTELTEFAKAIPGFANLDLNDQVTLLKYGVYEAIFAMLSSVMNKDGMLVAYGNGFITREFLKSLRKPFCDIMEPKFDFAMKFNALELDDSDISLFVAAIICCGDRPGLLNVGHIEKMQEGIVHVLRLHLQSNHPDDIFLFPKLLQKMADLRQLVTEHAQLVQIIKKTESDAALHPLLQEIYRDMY
In short: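 Transient HepG2 transfection, GAL4-UAS reporters, NR-Gal4 chimeras; 24 h compound exposure. Readout: reporter transcripts by RT-PCR, 6-FAM primer extension, HpaI digest, capillary electrophoresis. Positive direction vs DMSO baseline.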

[20] = target: Nuclear receptor subfamily 4 group A member 2 (Homo sapiens) (UniProt P43354); assay: ATG_NURR1_TRANS: Attagene TRANS-FACTORIAL HepG2 Assay for human Nuclear Receptor Related Protein 1 (NURR1) (AID 2282985; active means hit-call score of the fitted dose curve at least 0.9, where 1 is the maximum); conditions: HepG2 Attagene TRANS reporter, mRNA readout
In short: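 Read-out: reporter mRNA induction by RT-PCR plus capillary electrophoresis with fluorescence detection, after 24 h dosing of transfected HepG2 cells. Exogenous NR-Gal4 chimera activity drives GAL4-UAS reporter; activity fitted upward versus DMSO.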

## CC[C@@H]1C[C@H](N(Cc2cc(C(F)(F)F)cc(C(F)(F)F)c2)C(C)=O)c2cc(C(F)(F)F)ccc2N1C(=O)OC(C)C
[1]
  AC50: 100 µM (active)
[2]
  outcome: inactive
[3]
  outcome: inactive
[4]
  outcome: inactive
[5]
  outcome: inactive
[6]
  outcome: inactive
[7]
  outcome: inactive
[8]
  outcome: inactive
[9]
  outcome: inactive
[10]
  outcome: inactive
[11]
  outcome: inactive
[12]
  outcome: inactive
[13]
  outcome: inactive
[14]
  outcome: inactive
[15]
  outcome: inactive
[16]
  outcome: inactive
[17]
  outcome: inactive

## O=c1c(-c2ccc(O)cc2)coc2cc(O)cc(O)c12
[1]
  outcome: inactive
[18]
  outcome: inactive
[2]
  outcome: inactive
[3]
  outcome: inactive
[4]
  outcome: inactive
[6]
  outcome: inactive
[7]
  outcome: inactive
[8]
  AC50: 27.1 µM (active)
  outcome: inactive
[9]
  outcome: inactive
[10]
  AC50: 73.5 µM (active) and 168 µM (active)
  outcome: inactive
[11]
  outcome: inactive
[12]
  AC50: 49.4 µM (active)
  outcome: inactive
[13]
  outcome: inactive
[14]
  outcome: inactive
[15]
  AC50: 29.2 µM (active)
[16]
  outcome: inactive
[17]
  AC50: 29.1 µM (active)
[19]
  AC50: 24.2 µM (active) and 100 µM (active) and 25.6 µM (active)

## Oc1ccc2ccccc2c1
[1]
  outcome: inactive
[2]
  outcome: inactive
[3]
  outcome: inactive
[4]
  outcome: inactive
[5]
  outcome: inactive
[6]
  outcome: inactive
[7]
  outcome: inactive
[8]
  outcome: inactive
[9]
  outcome: inactive
[10]
  outcome: inactive
[11]
  AC50: 15.5 µM (active) and 5.76 µM (active)
[12]
  outcome: inactive
[13]
  AC50: 180 µM (active)
  outcome: inactive
[14]
  outcome: inactive
[15]
  outcome: inactive
[16]
  outcome: inactive
[17]
  AC50: 15.7 µM (active)
[19]
  outcome: inactive

## CCCCCCCCCCCC[N+](C)(C)C
[1]
  outcome: inactive
[18]
  outcome: inactive
[2]
  outcome: inactive
[3]
  outcome: inactive
[4]
  outcome: inactive
[5]
  outcome: inactive
[20]
  outcome: inactive
[6]
  outcome: inactive
[7]
  outcome: inactive
[8]
  outcome: inactive
[9]
  outcome: inactive
[10]
  outcome: inactive
[11]
  AC50: 25.3 µM (active) and 18.9 µM (active)
[12]
  AC50: 20 µM (active)
  outcome: inactive
[13]
  outcome: inactive
[14]
  outcome: inactive
[15]
  AC50: 20 µM (active)
[16]
  AC50: 25.8 µM (active)
[17]
  AC50: 29.9 µM (active)

## CN(C)C(=O)C1(N2CCCCC2)CCN(CC[C@@]2(c3ccc(Cl)c(Cl)c3)CN(C(=O)c3ccccc3)CCO2)CC1
[1]
  outcome: inactive
[18]
  outcome: inactive
[2]
  outcome: inactive
[4]
  outcome: inactive
[6]
  outcome: inactive
[7]
  outcome: inactive
[8]
  outcome: inactive
[9]
  outcome: inactive
[10]
  AC50: 620 nM (active)
[11]
  AC50: 458 nM (active)
[12]
  outcome: inactive
[13]
  outcome: inactive
[14]
  AC50: 33.1 µM (active)
[15]
  AC50: 7.23 µM (active)
[16]
  AC50: 29.5 µM (active)
[17]
  AC50: 27.9 µM (active)
[19]
  outcome: inactive
